APP 5'UTR act: activates APP 5'UTR luciferase reporter. AID 1276. activation, % at 2 µM. 190,000 tested, 1% active. SH-SY5Y APP 5'UTR luciferase reporter, luminescence; zero percent = DMSO vehicle wells;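 active = activation above a set limit, based on mean plus 3 SD of controls, cut at about 140% in these data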
NF-kB neuron act: NF-kB expression increase, human neuronal cells. 190,000 tested, 1.6% active. AID 1239. NF-kB reporter expression; stronger effect = higher value. fold change at 12.5 µM; in the data active = fold change above about 3.3
STAT1 activator: activators of IFN-gamma induced STAT1 signaling; 200,000 tested, 2.6% active; NIH 3T3 STAT1-luciferase reporter, luminescence; 100% = IFN-gamma alone, no compound; activation (% of control), % at 5.5 µM;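 active = activation above the screen-wide mean activation plus 3 SD, cut at about 130% in these data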;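 also: raw ratio to IFN-gamma control signal so 100% means no change and 0% no light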
Hsp70 activator: transcriptional activators of Hsp70; HeLa Hsp70 promoter luciferase reporter, luminescence; scaled: vehicle 0, proteasome-inhibitor control 100%; activation, % at 10 µM; 200,000 tested, 0.04% active;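 active = activation above the mean across all tested compounds plus 3 SD, cutoff set per campaign, cut at about 5.5% in these data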;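 also: 100% = MG132 at 30 µM as the positive control and 0% = DMSO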
APP 5UTR inh: APP translation inhibition; inhibition, % at 2 µM; 190,000 tested, 0.82% active; SH-SY5Y APP 5'UTR-luciferase reporter, luminescence;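 active = inhibition above a set limit, derived from the sample mean plus 3 SD, cut at about 45% in these data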
Wee1 stabilizer: human Wee1 degradation inhibition, primary screen | 220,000 tested, 1.2% active | HeLa Luc-Wee1K328M stability, luciferase luminescence; 100% = proteasome inhibitor MG132 effect | AID 1321 | reporter increase, % at 5 µM | P30291;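 active = activation above the mean of all tested compounds plus 3 SD, set per screening run, cut at about 8.8% in these data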;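 also: cells exposed to compound for 20 h before luminescence read; 0% = DMSO alone and 100% = MG132 at 30 µM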
Target sequence (P30291 whole entry K328M): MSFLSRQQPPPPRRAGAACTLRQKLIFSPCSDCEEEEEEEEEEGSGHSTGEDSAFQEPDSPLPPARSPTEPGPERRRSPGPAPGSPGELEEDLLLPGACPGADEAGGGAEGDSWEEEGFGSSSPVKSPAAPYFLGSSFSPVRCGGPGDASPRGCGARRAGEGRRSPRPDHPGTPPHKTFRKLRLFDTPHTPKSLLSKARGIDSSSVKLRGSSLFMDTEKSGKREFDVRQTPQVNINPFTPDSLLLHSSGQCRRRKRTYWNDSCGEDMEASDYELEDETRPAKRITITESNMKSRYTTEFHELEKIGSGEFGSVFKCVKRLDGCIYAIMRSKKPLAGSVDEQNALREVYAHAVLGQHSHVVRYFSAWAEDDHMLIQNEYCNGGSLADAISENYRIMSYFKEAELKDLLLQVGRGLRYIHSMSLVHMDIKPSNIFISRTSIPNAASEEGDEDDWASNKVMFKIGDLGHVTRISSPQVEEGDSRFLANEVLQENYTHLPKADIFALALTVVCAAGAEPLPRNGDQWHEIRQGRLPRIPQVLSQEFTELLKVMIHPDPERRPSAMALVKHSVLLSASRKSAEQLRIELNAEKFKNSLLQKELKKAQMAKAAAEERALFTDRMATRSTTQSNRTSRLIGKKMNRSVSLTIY
Wee1 degr conf: human Wee1 degradation inhibition, confirmation; shares compounds with Wee1 stabilizer; HeLa Luc-Wee1K328M degradation, luminescence; vehicle 0%, proteasome-blocked wells 100%; activation, % at 5 µM; 1,100 tested, 4% active; AID 1410; in the data active = activation above about 8.9%
* marks the source's active call; other numbers are inactive results; . = no result shown. Most compounds without a hit are left out; they make up all but 4.8% or so of the library.

SMILES	APP 5'UTR act	NF-kB neuron act	STAT1 activator	Hsp70 activator	APP 5UTR inh	Wee1 stabilizer	Wee1 degr conf
COc1ccc(Nc2ncccc2C(=O)Nc2ccccc2)cc1	9	1.1	103	0	-9	2	.
Cc1cc(C)c(C)c(N=Nc2nc3ccccc3n2C)c1C	56	1.5	107	0	-56	1	.
Cc1ccc2nc(-c3ccc(NC(=S)NC4CC(C)(C)NC(C)(C)C4)cc3)sc2c1	168*	1.3	135*	0	-168	20*	3
COC(=O)C1CCN(C(=O)/C=C/c2ccc(OC)cc2)CC1	65	1.4	115	0	-65	11*	10*
O=C(/C=C/c1ccccc1F)c1cccc([N+](=O)[O-])c1	22	1.2	105	0	-22	0	.
COc1ccccc1OCC(=O)Nc1ccc(N2CCCCC2)cc1	11	1.2	104	0	-12	11*	0
FC(F)(F)c1cc(-c2cccs2)nc2nc(N3CCOCC3)sc12	14	0.99	102	0	-14	12*	-1
O=C(Nc1ccccc1)Nc1cc(OCC(F)(F)F)cc(OCC(F)(F)F)c1	-4	0.5	96	0	4	14*	2
Cc1ccc(S(=O)(=O)c2nc(Nc3ccccc3)sc2Cl)cc1	-1	0.73	94	0	1	-2	.
CCOC(=O)Cn1c(=NC(=O)CSC(C)=O)sc2ccccc21	8	1.3	114	0	-8	16*	3
CCCCOC(=O)c1ccccc1N1C(=O)C2C3CCC(C3)C2C1=O (centres undefined)	-10	1	102	0	10	12*	-2
Cc1ccc(CN2CCN(/N=C/c3cccn3C)CC2)c(C)c1	-9	1.1	101	0	9	3	.
COc1cc(C(=O)NCC(=O)OCC(=O)c2ccc[nH]2)cc(OC)c1OC	3	1.1	97	0	-3	14*	-1
CC(C)Sc1nc2ccsc2c(=O)[nH]1	6	1.6	106	0	-6	0	.
Cc1csc2sc(-c3ccnc(SCC(=O)NCc4ccccc4)n3)c(C)c12	.	.	.	.	.	14*	22*
Cc1ccc(C2=NN(S(C)(=O)=O)C(c3cccs3)C2)cc1 (centres undefined)	72	3.8*	129*	0	-72	11*	6
Cc1[nH]c2ccccc2c1/C=N/NC(=S)NC(C)C	6	0.69	108	0	-6	-2	.
CC(/C=C/c1ccccc1)=N\NC(N)=S	42	2.3	110	0	-42	-3	.
O=C(NCCc1c[nH]c2ccccc12)C(=O)NCC(c1ccco1)N1CCN(c2ccc(F)cc2)CC1 (centres undefined)	17	1.1	103	0	-17	2	.
COc1cc(C=C2C(=O)OC(C)(C)OC2=O)ccc1OCC(=O)Nc1ccccc1	12	2.5	122	0	-12	15*	3
CCOC(=O)c1nnc(-c2ccc(C)cc2)nc1Oc1ccc(Cl)cc1Cl	24	1.1	108	0	-24	0	.
COCC(=O)Nc1ccc(OC)c(Cl)c1	-1	1	93	1	1	-1	.
CC1CCC(=C(C#N)c2nc(-c3cc4ccccc4oc3=O)cs2)CC1 (centres undefined)	21	0.71	99	0	-21	-2	.
COc1ccc(Cl)cc1NC(=O)C1CCCO1 (centres undefined)	-12	1.1	100	0	12	-1	.
CN(CCOc1ccccc1)C(=O)c1cc([N+](=O)[O-])cc([N+](=O)[O-])c1	22	0.88	98	0	-22	17*	-3
Cc1cc(C)c2c(N)c(C(=O)C(C)(C)C)sc2n1	8	1.5	99	0	-8	13*	-1
COc1ccc(-c2nnc(SCC(=O)N/N=C/c3ccccc3C(=O)O)n2-c2ccc(Cl)cc2)cc1	.	.	.	.	.	12*	1
Cc1ccccc1NC(=O)/C(=C/c1ccco1)c1ccccc1	6	0.98	97	0	-6	0	.
COc1ccccc1-n1cnnc1SCC(=O)Nc1nc(C)c(Cl)cc1Cl	6	1.1	99	0	-6	13*	3
